Rows were chosen to be rich in hits. Some 12% of all compounds tested hit in one or more screens of this group.
HCV inhibitor: inhibitors of hepatitis C virus infection | Huh7.5.1 HCVcc-Cre infection, luciferase reporter, 44 h | 340,000 tested, 3.4% active | AID 651820 | Potency, µM (highest dose often 41.8 µM), most hits filed as inhibitors
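Cells (1,000/well) were plated 4 h before compound, then infected with HCVcc-Cre virus (~0.5 moi). After 44 h further culture, infection was read as luciferase luminescence following a 15 min substrate incubation at room temperature.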
SARS PLpro yeast: inhibitors of SARS-CoV papain-like protease in yeast; Potency, µM (highest dose often 32.9 µM), hits mostly activators; S. cerevisiae expressing SARS-CoV PLpro, growth rescue; 330,000 tested, 0.19% active; calls by dose curve; also: nearly all actives have a fitted effect of over 55% in size
Pf growth 96h: P. falciparum growth inhibition at 96 hours | P. falciparum luciferase reporter growth, 96 h | Potency, µM (doses to about 28.7 µM), usual class: inhibitors | 320,000 tested, 6.9% active
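Cell-based qHTS: luciferase-tagged P. falciparum in erythrocytes (2% hematocrit, 0.05% parasitemia final) incubated with compounds for 96 hours, 37 C, 5% CO2; luciferase detection reagent then added and luminescence measured.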
AMA1 RON2 block: disrupts binding of P. falciparum AMA1 to RON2. AlphaScreen AMA1-biotinylated RON2 peptide binding. Potency, µM (doses to about 58.2 µM), hits mostly inhibitors. 360,000 tested, 0.2% active. AID 720542; also: nearly all actives have a fitted effect of over 45% in size
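AMA1 (3D7) with his tag at 25 nM final met compounds first, then biotinylated RON2 peptide at 25 nM; detection used donor plus acceptor beads, 10 µg/mL apiece, read by AlphaScreen after 30 min at room temperature.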
Pf growth 48h: P. falciparum growth inhibition at 48 hours (one generation); P. falciparum luciferase growth in erythrocytes, 48 h; Potency, µM (highest dose often 28.7 µM), actives largely listed as inhibitors; 310,000 tested, 5.9% active; AID 504832
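In quantitative HTS format, infected erythrocytes bearing luciferase-reporter parasites were treated for a single generation at 37 C. Luminescence after adding detection reagent served as the growth measure.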
NS1 function inh: inhibitors of influenza NS1 protein function. Potency, µM (top dose mostly 46.1 µM). 270,000 tested, 0.4% active; calls by dose curve; also: actives are rising curves; nearly all actives have a fitted effect of over 50% in size
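Compounds were scored for reversing the slow growth caused by influenza A NS1 in S. cerevisiae, measured by optical density at 600 nm. Assay medium contained 2% galactose at pH 6.0; NS1-free yeast of the same strain were the positive control.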
A number is an active result; i = inactive; ? = inconclusive; nt = not tested or not shown; ! = not active in a repeat; [ ] = remark or other dose. Unless noted, calls follow the shape of the dose curve; as a rule, active = well fitted curve in the direction sought with a large enough effect; inconclusive = small, poorly fitted or top-dose-only effect, or another doubt; inactive = no such curve, though single readings can be large; an effect the other way counts as inactive or inconclusive.

SMILES | HCV inhibitor | SARS PLpro yeast | Pf growth 96h | AMA1 RON2 block | Pf growth 48h | NS1 function inh
COc1ccc(-c2[nH]ncc2CN(C)C(C)c2ccon2)c(OC)c1 (stereo unspecified) | i | i | ? | i | i | i
O=C1CN(C(=O)c2ccc(Br)o2)C(c2ccccc2)c2cc(F)ccc2N1 (stereo unspecified) | i | i | 11.7µM | i | nt | i
Cc1ccc(OCC(=O)N/N=C2\CC(=O)CC(C)(C)C2)c(Br)c1 | i | i | 9.28µM | i | i | i
CC[N+](C)(CC)CCOC(=O)C(O)(c1ccccc1)C1CCCCC1 (stereo unspecified) | i[8.37 µM] | i | 13µM! | i | 12µM! | i
CCCn1cc(CN2CCC(Cc3ccccc3)(C(=O)OCC)CC2)c(C)n1 | i | i | 10µM | i | i | i
C#CCOCCOCCOCCNc1nc(N2CCN(C(=O)CCCCCCCCCCNC(=O)Cn3cc(C[C@@H](C)O)nn3)CC2)nc(N2CCN(C(=O)CCCCCCCCCCNC(=O)[C@H](CCCCN)n3cc(C[C@@H](C)CC)nn3)CC2)n1 | ? | i | 0.47µM | i | 0.33µM | nt
NC(=O)c1cc(NC(=O)c2cc(Br)c(Br)s2)cc(C(N)=O)c1 | i | i | 8.3µM | i | i | nt
COc1ccc(NC(=O)CN2CCc3ccccc3C2)cc1OC | i | i | i | i | ? | nt
Cc1c(NC(=O)N(C)c2ccccc2)c(=O)n(-c2ccccc2)n1C | i | nt | ? | i | i | i
O=C1Nc2ccccc2C12OCC(COc1ccc(Cl)cc1)O2 (stereo unspecified) | 13µM | i | nt | i | i | i
COc1ccccc1/C=C/C(=O)NCCc1ccccn1 | i | i | i | i | i | i
COc1ccc(C2C3=C(CC(C)(C)CC3=O)Oc3ncn4nc(-c5cccnc5)nc4c32)cc1 (stereo unspecified) | i | nt | nt | i | nt | i
CCC/C=C1/CCCOC(C(=O)NCc2ccccc2)(C(F)(F)F)C1 (stereo unspecified) | 0.89µM | nt | nt | i | nt | nt
CCN(C[C@H]1N[C@@](Cc2ccccc2)(C(=O)OC)[C@H]2C(=O)N(Cc3ccccc3)C(=O)[C@@H]12)C(=O)Nc1ccc(C)cc1 | ? | i | nt | i | nt | nt
O=C(Nc1cccc(Cl)c1)Nc1ccnc(-c2cccnc2)n1 | ? | i | i | i | 10.4µM | i
CC(C)(O)c1ccc2c(c1)CCC1C(C)(C(=O)O)CCCC21C (stereo unspecified) | i | i | i | ? | i | i
O=C(Cn1ncc2c([nH]c3ccccc32)c1=O)NCCc1ccccc1 | i | i | i | i | i | i
COc1cc(OC)cc(C(=O)NNS(=O)(=O)c2ccc(F)cc2)c1 | i | i | ? | i | i | i
Cc1nnc(N/N=C/c2ccc(-c3ccc(Br)cc3)o2)n1N | ? | i | 3.7µM | i | ? | nt
C/C(=N/O)c1ccccn1 | i | i | i | i | ? | i
O=C(NC1CCCCC1)C(c1ccc(C(F)(F)F)cc1)n1c(=O)c(-c2ccccc2)nc2ccccc21 (stereo unspecified) | nt | nt | nt | i | nt | nt
CCOC(=O)c1cc2c(=O)n3ccccc3nc2n(CCOC)c1=NC(=O)c1c(-c2c(F)cccc2Cl)noc1C | ? | i | 5.9µM | i | ? | nt
CCOCc1cn(CC(=O)c2ccc([N+](=O)[O-])cc2)c(C)nc1=N | ? | i | nt | i | 1µM | i
CCOP(=O)(OCC)c1nc(-c2ccc(C)cc2)oc1N1CCOCC1 | i | nt | nt | i | nt | nt
Cc1cc(NC(=O)c2cc(-c3ccccn3)nc3ccc(Br)cc23)no1 | i | i | i | i | i | i
SMILES | HCV inhibitor | SARS PLpro yeast | Pf growth 96h | AMA1 RON2 block | Pf growth 48h | NS1 function inh
CCCCn1c(N)c(N(CC(C)C)C(=O)COC(=O)Cc2c(C)nc3ccccc3c2C)c(=O)[nH]c1=O | i | i | ? | i | ? | i
C[C@@H]1O[C@@H](O[C@H]2C[C@@H](O)[C@@]3(CO)[C@H]4[C@H](O)C[C@]5(C)[C@@H](C6=CC(=O)OC6)CC[C@]5(O)[C@H]4CC[C@@]3(O)C2)[C@@H](O)[C@H](O)[C@H]1O | nt | nt | i | nt | i | i
CC(C)Sc1nc2ccccc2n1CC(=O)O | i | i | i | i | i | i
Fc1ccc(Nc2ncnc3sc4c(c23)CCC4)cc1 | 3.2µM | i | i | i | i | i
COc1ccc(Cl)cc1C(=O)NNC(=O)CN1C(=O)C2CC=CCC2C1=O (stereo unspecified) | i | i | i | i | i | nt
COc1ccc2c3c([nH]c2c1)[C@H]1C[C@H]2[C@H](C[C@@H](O)[C@H](OC)[C@H]2C(=O)O)CN1CC3 | i | nt | i | i | i | nt
Cc1cccc(N(C(=O)c2cnc3n(c2=O)CCS3)C2CCCCC2)c1 | i | i | i | i | i | i
Cc1ccc2nc(-c3ccncc3)cc(C(=O)Nc3ccc(F)cc3C)c2c1 | i | i | ? | i | 6.6µM | i
CCOC(=O)Oc1c(OC)cc(C(=O)O[C@H]2C[C@H]3CN4CCc5c([nH]c6cc(OC)ccc56)[C@@H]4C[C@H]3[C@@H](C(=O)OC)[C@@H]2OC)cc1OC | nt | nt | 1.3µM | nt | 1.6µM | nt
CCOC(=O)C(NC(=O)c1ccccc1)(Nc1cc(C)on1)C(F)(F)F (stereo unspecified) | i | i | 5.2µM | ? | i | i
COc1cc2nc(Nc3cccc(F)c3)nc(N)c2cc1OC | i | i | ? | i | 0.41µM | i
COc1cccc2cc(-c3cc(=O)oc4ccc(OC(=O)N(C)C)cc34)oc12 | 11µM | i | i | i | i | i
COc1cc(NC(=O)c2c(OC)cccc2OC)ccc1NC(=O)c1cc2ccccc2o1 | 25µM | i | i | i | i | i
CN1CCN(c2ccc(S(C)(=O)=O)cc2[N+](=O)[O-])CC1 | i | i | 11.7µM | i | i | i
CCc1cc(CNC(=O)C2CCC(=O)N(Cc3cccc(F)c3)C2)on1 (stereo unspecified) | i | i | 12µM | i | i | i
COc1cc2ncc(S(=O)(=O)c3ccccc3)c(N3CCC4(CC3)OCCO4)c2cc1OC | ? | i | i | i | ? | nt
CC(C)c1c(O)ccc2c1CC[C@H]1C(C)(C)CCC[C@]21C | 2µM | nt | nt | i | nt | nt
O=C(CNc1cccc2ccccc12)N/N=C/c1ccc([N+](=O)[O-])o1 | 10µM | i | 1.2µM | i | 3.3µM | i
COc1ccc(NC(=O)c2ccco2)cc1N | i | i | 8.3µM | i | i | i
CCCCNC(=O)c1nc(-c2ccccc2)oc1-c1ccc(Cl)cc1 | nt | nt | nt | i | nt | nt
O=[N+]([O-])c1cccc(/C=N/N=C\c2ccccc2)c1 | i | i | 13µM | i | i | i
Cn1cccc/c1=N\c1cccc[n+]1C | 3.5µM | i | ? | i | ? | i
COc1cc(-c2cc(C(=O)N(C)Cc3ccccc3)c3ccccc3n2)cc(OC)c1OC | ? | i | ? | i | 13µM | i
COc1ccc(N(CC(=O)NCCC2=CCCCC2)S(=O)(=O)c2ccccc2F)cc1 | ? | i | 10µM | i | ? | i
Cc1ccc(C)c(C(=O)Nc2ccncc2)c1 | i | i | 2.1µM | i | ? | i
Cc1ccc(CNC(=O)CSc2nc3ccsc3c(=O)n2Cc2ccccn2)cc1 | i | i | i | i | i | nt
CCNC(=O)C1CCCN(C(=O)c2cccc(C(F)(F)F)c2)CC1 (stereo unspecified) | nt | nt | nt | i | nt | nt
Cc1cc(/C=C2/NC(=O)N(Cc3ccccc3F)C2=O)c(C)n1C | ? | i | 10µM | i | 10µM | i
